Screening results from PubChem BioAssay.
Pf growth 96h = inhibits malaria parasite growth, 96 h. P. falciparum luciferase reporter growth, 96 h. Potency, µM (top dose mostly 28.7 µM), for inactives: top-dose activity change, negative = inhibition, hits mostly inhibitors. actives 6.9% (n = 320,000); also: potency is read from the fitted curve at half-maximal effect; % is scaled to controls: 0 for no effect and ±100 for the full control effect
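Parasite growth measured via integrated firefly luciferase reporter in P. falciparum. Infected erythrocytes at 2% hematocrit, 0.05% parasitemia final were treated 96 hours at 37 C under 5% CO2, and luminescence was read.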
Shiga inhibitor = Shiga toxin inhibition; Vero cells, Shiga toxin protein synthesis inhibition reporter; inhibition, % at 38.7 µM; actives 9.2% (n = 290,000); in the data active = inhibition mostly above about 28%, no sharp cut-off; inactive = mostly below about 43%; also: 0% is about no effect
Cycloheximide cs = counter-screen for Shiga toxin inhibitors: cycloheximide protein synthesis inhibition. cell reporter, cycloheximide protein synthesis inhibition counterscreen. actives 12% (n = 300,000). AID 2314. max response, %; in the data active = max response mostly above about 13%, no sharp cut-off; inactive = mostly below about 14%; also: read at 38.3 µM for the half of the compounds with a filed dose; 0% is about no effect
HCV inh = HCV inhibition | Huh7.5.1 HCVcc-Cre infection, luciferase reporter, 44 h | Potency, µM (doses to about 41.8 µM), without a hit: at the highest dose activity change, negative = inhibition, most hits filed as inhibitors | actives 3.4% (n = 340,000); also: potency is read from the fitted curve at half-maximal effect; % is scaled to controls: 0 for no effect and ±100 for the full control effect
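Infectious HCVcc-Cre (~0.5 moi) was added to cells just after compound, with cells seeded 4 h earlier at 1,000 per well. Luciferase activity after 44 h culture reported infection; substrate was incubated 15 min at room temperature before reading.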
AMA1-RON2 inh = disrupts binding of P. falciparum AMA1 to RON2. Potency, µM (top dose mostly 58.2 µM), for inactives: at the highest dose activity change, negative = inhibition, hits mostly inhibitors. AID 720542. actives 0.2% (n = 360,000). AlphaScreen AMA1-biotinylated RON2 peptide binding;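 also: potency is read from the fitted curve at half-maximal effect; 0% = vehicle wells and -100% = peptide control; nearly all actives have a fitted effect of over 45% in size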
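AMA1 (3D7) with his tag at 25 nM final met compounds first, then biotinylated RON2 peptide at 25 nM; detection used donor plus acceptor beads, 10 µg/mL apiece, read by AlphaScreen after 30 min at room temperature.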
Pf growth 48h = inhibits P. falciparum growth in the first generation, 48 h | P. falciparum luciferase growth in erythrocytes, 48 h | Potency, µM (series often up to 28.7 µM), inactives show top-dose activity change, negative = inhibition, usual class: inhibitors | actives 5.9% (n = 310,000); also: potency is read from the fitted curve at half-maximal effect; % is scaled to controls: 0 for no effect and ±100 for the full control effect
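First compound was added to culture medium, then infected red cells at 0.1% parasitemia and 2% hematocrit (final). After incubation at 37 C under 5% CO2, luciferase detection reagent was dispensed and light output recorded.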
* = called active by the depositor; ? = inconclusive; . = not tested or not shown; [ ] = another dose, or the depositor's remark. Only some compounds are listed: those with a hit (about 21% of all), similar ones and a draw of the others. Unless noted, calls follow the shape of the dose curve; as a rule, active = well fitted curve in the direction sought with a large enough effect; inconclusive = small, poorly fitted or top-dose-only effect, or another doubt; inactive = no such curve, though single readings can be large; an effect the other way counts as inactive or inconclusive.

SMILES | Pf growth 96h | Shiga inhibitor | Cycloheximide cs | HCV inh | AMA1-RON2 inh | Pf growth 48h
CCCCN(C(=O)c1oc2ccc(OCC)cc2c1C)c1c(N)n(CCCC)c(=O)[nH]c1=O | ? | . | . | -3.0% | -18.0% | ?
COc1ccc(CCNC(=O)c2ccc(CSc3ccc(Cl)cc3)o2)cc1OC | . | . | . | . | -34.9% | .
COc1ccc(N2C(=O)c3ccccc3C2O)cc1 (stereo not drawn) | 169.3% | . | 19.8* | 0.8% | -12.0% | 45.8%
COc1ccccc1NS(=O)(=O)c1cc(C(=O)NCC(c2cccs2)N2CCOCC2)ccc1C (stereo not drawn) | ? | . | . | ? | 21.2% | ?
CN1CC[C@@]2(C)c3cc(O)ccc3N(C)[C@@H]12 | . | . | . | ? | -14.3% | .
Cc1cc(=O)[nH]c(SCC(=O)Nc2cccc(S(=O)(=O)N3CCOCC3)c2)n1 | ? | . | . | -0.1% | 13.1% | -27.9%
O=C(NCCCN1CCCC1=O)c1cccc(NS(=O)(=O)c2ccccc2)c1 | ? | . | . | 8.8% | -6.1% | 2.5%
Nc1c(-c2ccccc2)cnn1-c1ccccc1 | 303.6% | 86.8* | 43.7* | 1.3% | -8.6% | 165.2%
Cc1ccccc1C(=O)c1cccn1CC(=O)NCCCN1CCc2ccccc2C1 | 32.1% | 14.2 | 10.3 | 5.1% | -2.6% | ?
COc1cccc(CN(C)C(=O)c2cccc(S(=O)(=O)N3CCN(c4ccc(F)cc4)CC3)c2)c1OC | ? | . | . | ? | -28.5% | 10.4µM*
O=C(Cc1ccc2c(c1)OCCO2)Nc1ccc(Cl)c(S(=O)(=O)N2CCOCC2)c1 | 9.28µM* | . | . | ? | -1.2% | ?
CN(CCOc1ccc(Cl)cc1)C(=O)c1cccc(S(=O)(=O)N2CCN(c3ccccc3)CC2)c1 | . | . | . | 3.55µM* | -8.8% | .
CC1CCCCN1S(=O)(=O)c1ccc(N(C(=O)c2cnccn2)C(C(=O)NC2CCCC2)c2cccs2)cc1 (stereo not drawn) | ? | -5.5 | -4.3 | ? | 5.6% | 13.1µM*
COc1ccc(/C=C/C=N/NC(=O)COc2ccc(OC)cc2)cc1 | -20.6% | 43.1* | 16.9 | 5.0% | 35.6% | -7.3%
CC1(C(=O)NNC(=O)c2ccc(=O)oc2)CC1Br (stereo not drawn) | 79.0% | 23.8 | 13.1* | 14.3% | 21.1% | 64.8%
CCOC(=O)CCC(=O)Nc1ccc([N+](=O)[O-])cc1C | -26.9% | 12.5 | 0.3 | -0.5% | 1.0% | 11.0%
Cc1ccc(C(=O)CSc2nnc(-c3ccco3)n2Cc2ccccc2)cc1 | 7.38µM* | 89.7 | 22.4* | ? | -15.9% | 29.3%
CC(=O)c1cccc(NC(=O)CSc2ccc(-c3ccco3)nn2)c1 | -22.9% | 15.2 | 3.4 | ? | -13.4% | -10.2%
Cc1ccc(F)c(NC(=O)c2ccc(Cn3cc(Cl)cn3)cc2)c1 | -5.9% | 37.4 | 39.5* | -17.9% | 6.8% | ?
CCOC(=O)c1c(C)[nH]c2c1cc(O)c1ccccc12 | ? | 65.2* | 33.5* | ? | 11.1% | 0.147µM*
CC(=O)N(C)c1ccc(N=C2C(=O)Nc3ccccc32)cc1 | ? | -4.8 | -4.1 | 6.5% | -1.4% | 14.3%[0.00184 µM]
COC(=O)CCCC1=CC2=C(c3ccccc3)C(=O)C(C)(OC(=O)C3CCCC3)C(=O)C2=CN1CCc1c[nH]c2ccccc12 (stereo not drawn) | ? | -10.6 | 2.5 | ? | -4.6% | ?
CN1CCN(c2nc(-c3ccccc3O)nc3ccccc23)CC1 | ? | -4.3 | -2.4 | ? | 4.3% | ?
O=C(/C=C/c1cccc(Cl)c1)NCc1cccs1 | ? | 41.4* | 38.3* | -20.5% | 13.8% | 6.8%
COc1ccc(OC)c(NS(=O)(=O)c2cc3c4c(c2)CCN4C(=O)CC3)c1 | 7.3% | . | . | ? | 2.5% | -1.7%
SMILES | Pf growth 96h | Shiga inhibitor | Cycloheximide cs | HCV inh | AMA1-RON2 inh | Pf growth 48h
Cc1nn(Cc2ccccc2)c2c1C(c1ccc(Cl)cc1)C(C#N)=C(N)O2 (stereo not drawn) | 1.17µM* | 1.4 | 5.9 | 1.7% | 1.2% | ?
CCSc1nc(-c2ccccc2)c(-c2ccccc2)n1CC(O)CO (stereo not drawn) | ? | -4.8 | -3.1 | 0.7% | -2.0% | ?
O=C(CS(=O)(=O)c1ccc(F)cc1)Nc1nccs1 | 21.5% | . | . | 2.6%[8.37 µM] | 79.1% | 11.9%
Cc1ccc(-c2ccc(/C=N\NC(=O)C3C(=O)NCC3c3ccccc3)o2)cc1Cl (stereo not drawn) | ? | 25.5 | 10.5 | 8.91µM* | 28.6% | .
Cc1cc(C)cc(N(C(=O)c2ccccn2)C(C(=O)NC2CCCCC2)c2cccs2)c1 (stereo not drawn) | ? | 17.6 | 8.3 | -2.7% | -2.2% | ?
O=C(O)Cc1csc(Nc2cccc(Cl)c2)n1 | 13.1µM* | 47.0 | 15.6* | 6.2% | -5.9% | 37.5%
COc1ccc(/C=N/NC(=O)COc2ccc(Cl)cc2Cl)cc1Cn1nc(C)cc1C | 106.8% | -7.1 | -2.8 | 0.0% | 65.5% | -3.0%
CCCC(=O)Nc1ccccc1NC(=O)c1ccc(OC)cc1 | -23.9% | -17.0 | -1.5 | 7.9% | -1.5% | -3.0%
O=C(CSc1nnc(-c2ccco2)n1Cc1ccccc1)c1ccccc1 | ? | 72.0* | 38.3* | -19.9% | -7.9% | 13.5%
O=C(CCN1C(=O)c2ccccc2C1=O)C1=NN[C@@H]2C(=O)N(c3ccc4c(c3)OCO4)C(=O)[C@H]12 | 5.4% | 19.1 | 11.0 | 17.9% | 9.0% | 36.5%
O=C(c1cccc(S(=O)(=O)N2CCN(c3ccc(F)cc3)CC2)c1)N1CCN(c2ccccc2O)CC1 | . | . | . | ? | -3.0% | .
CN(C)N1C(N)=C(C#N)C(c2cccc3ccccc23)C2=C1CC(c1ccccc1)CC2=O (stereo not drawn) | ? | -7.3 | 5.6 | ? | 28.9% | 9.28µM*
CC1CCCCN1S(=O)(=O)c1ccc(N(C(=O)c2cnccn2)C(C(=O)NC2CCCCC2)c2cccs2)cc1 (stereo not drawn) | 8.28µM* | -13.4 | -1.1 | ? | -4.0% | 11.7µM*
CN(CC(=O)NCCc1ccccc1)Cc1ccco1 | 80.6% | 98.8* | 32.3* | -2.9% | 0.0% | 87.4%
O=C(CC1SC(N2CCOCC2)=NC1=O)Nc1ccc(Cl)c(C(F)(F)F)c1 (stereo not drawn) | . | . | . | -13.8% | 14.3% | .
Cc1ccc(-n2nc3c(N4CCC(C(=O)NCc5ccc(C)o5)CC4)nnc(C)c3c2C)cc1 | 10.4µM* | -12.1 | 8.4 | ? | 5.9% | ?
Cc1c(N=C/C=C2\N(C)c3ccccc3C2(C)C)c(=O)n(-c2ccccc2)n1C | 4.15µM* | -5.3 | -1.4 | -5.1% | -6.6% | 6.2%
CCC1(c2ccc(OC)cc2)NC(=O)N(CC(=O)c2ccc3c(c2)OCCO3)C1=O (stereo not drawn) | ? | . | . | ? | 1.6% | ?
COc1ccc(C2/C=C\CN(C(=O)C3CC3)C(Cc3ccccc3)C(=O)N2Cc2ccc(F)cc2)cc1 (stereo not drawn) | . | -7.0 | 15.1 | . | . | .
CC1CN(C2CCCCC2)C(=O)NC1=O (stereo not drawn) | . | . | . | 10.4% | 0.4% | .
CC(=O)Nc1ccc(S(=O)(=O)Oc2ccc(C=O)cc2)cc1 | ? | -3.6 | -2.3 | 7.5% | -5.2% | 0.5%
